Outcome data for 14 compounds are collected here from PubChem BioAssay (NCATS).

Active and inactive are the calls of the source. The call rests on the fitted dose curve.

For this assay, the target named is Tumor susceptibility gene 101 protein (Homo sapiens) (UniProt Q99816). As to the kind of experiment: qHTS Validation Assay for Iinhibitors of HIV-1 Budding by Blocking the Interaction of PTAP/TSG101 (AID 485342). Particulars: TSG101-PTAP binding, fluorescence polarization, 4-point titration; series mostly up to 115 µM. Put shortly: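 Tsg101 binding domain (10 uM) with FITC-labeled PTAP peptide (50 nM) in HEPES pH 7.5 buffer, 20 min at r.t. with compounds. Binding measured by fluorescence polarization.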
Sequence of Tumor susceptibility gene 101 protein (Homo sapiens) (Q99816 whole entry, looked up, the tested form may be a part): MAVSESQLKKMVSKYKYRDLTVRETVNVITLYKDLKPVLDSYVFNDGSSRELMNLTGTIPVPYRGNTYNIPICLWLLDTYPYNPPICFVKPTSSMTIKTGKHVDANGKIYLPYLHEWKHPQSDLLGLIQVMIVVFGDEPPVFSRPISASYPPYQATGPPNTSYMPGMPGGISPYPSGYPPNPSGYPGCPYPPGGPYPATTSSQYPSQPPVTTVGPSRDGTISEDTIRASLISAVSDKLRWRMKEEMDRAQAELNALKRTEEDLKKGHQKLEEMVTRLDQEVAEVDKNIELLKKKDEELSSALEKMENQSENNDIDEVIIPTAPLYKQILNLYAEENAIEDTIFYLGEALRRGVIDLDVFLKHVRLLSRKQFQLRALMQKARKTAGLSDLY
(In general: qHTS replaces the single test concentration by a dilution series.)
Turning to `CNc1ncnc2c1ncn2[C@@H]1O[C@H](CO)[C@@H](O)[C@H]1O`, the compound was called inactive.

Consider `CCNC(=O)[C@H]1O[C@@H](n2cnc3c(N)nc(NCCc4ccc(CCC(=O)O)cc4)nc32)[C@H](O)[C@@H]1O`, for which the call was inactive.

As for `CSc1nc(N)c2ncn([C@@H]3O[C@H](COP(=O)(O)OP(=O)(O)OP(=O)(O)O)[C@@H](O)[C@H]3O)c2n1`, the result was inactive.

Consider `Clc1ccc(N2CCN(Cc3cc4ccccn4n3)CC2)cc1`, for which the compound was called inactive.

Take `C=CC(=O)c1ccc(CCCCCC)cc1`: the compound was called inactive.

Turning to `OC[C@H]1O[C@@H](n2cnc3c(Nc4ccccc4)ncnc32)[C@H](O)[C@@H]1O`, the compound was classed as inactive.

Regarding `NC(=S)c1ccc[n+]([C@@H]2O[C@@H](COP(=O)([O-])OP(=O)(O)OC[C@H]3O[C@@H](n4cnc5c(N)ncnc54)[C@H](OP(=O)(O)O)[C@@H]3O)C(O)C2O)c1` (some centres undefined), the outcome was inactive.

For `COc1ccc2c(c1)CCC1C2CC[C@@]2(C)C1CC[C@@H]2NCCCCCCN1C(=O)CCC1=O` (some centres undefined), the compound was called inactive.

For `Cc1nc2sccn2c(=O)c1CCN1CCC(=C(c2ccccc2)c2ccc(F)cc2)CC1`, the call was inactive.

On to `CSc1ccccc1N1CCN(CCCCCC(=O)NC2CCCc3ccccc32)CC1` (centres undefined), for which the result was inactive.

For the compound `NC[C@H]1O[C@@H](n2cnc3c(N)ncnc32)[C@H](O)[C@@H]1O`, the outcome was inactive.

Consider `CCc1c(C(=O)NCCc2ccc(N3CCCCC3)cc2)[nH]c2ccc(Cl)cc12`, for which the outcome was inactive.

For the compound `N#C/C(=C\c1ccc(-c2cc(Cl)ccc2Cl)o1)C(=O)Nc1cccc2ncccc12`, the result was inactive.

Regarding `CO/S(=N\S(=O)(=O)c1ccc(Cl)cc1)c1ccc([N+](=O)[O-])cc1` (centres undefined), the call was inactive.
